Test results as given in PubChem BioAssay (Tox21).
Results filed as inconclusive are left out. Active and inactive are the calls of the source. Unless noted, the call rests on the fitted dose curve; in most records, active means well fitted curve in the direction sought with a large enough effect in the repeat runs; inconclusive means weak or mixed curves; inactive means no such curve, though single readings can be large; an effect the other way counts as inactive or inconclusive.

Experiments:
[1] = qHTS assay to identify small molecule antagonists of the estrogen related receptor (ERR) signaling pathway (AID 1224819; further: potency means the concentration at half of the fitted maximal effect; nearly all actives have a fitted effect of over 50% in size)
Procedure, shortened: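 ERR reporter cells were plated at 2,000 cells/well and left 6 h at 37 C/5% CO2 before pin-tool transfer of compounds in DMSO. After 18 h at 37 C, One-Glo was added and luminescence was read 30 min later at room temperature.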

[2] = qHTS assay to identify small molecule agonists of the estrogen related receptor (ERR) signaling pathway (AID 1224820); further: on the % scale 0 is the no-effect control and ±100 the full control effect
Procedure, shortened: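 Cells: ERR line from NTP, 2,000/well. Pre-incubation 6 h, 37 C/5% CO2. Compound (DMSO) pin transfer, 18 h 37 C. One-Glo, 30 min RT, luminescence.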

[3] = qHTS assay to identify small molecule antagonists of the estrogen related receptor signaling pathway with the pleiotropic PPARgamma coactivator (PGC) cell viability counter screen (AID 1224822;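 further: potency means the concentration at half of the fitted maximal effect; viability read after 17.5 h compound exposure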)
Procedure, shortened: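 PGC/ERR cells were seeded at 2,000 cells/well, rested 6 h at 37 C/5% CO2, then given compounds in DMSO by pin tool and incubated 17.5 h at 37 C. Viability came from CellTiter-Fluor fluorescence after 30 min.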

[4] = qHTS assay to identify small molecule agonists of the estrogen related receptor signaling pathway with the pleiotropic PPARgamma coactivator (PGC) (AID 1224823); further: on the % scale 0 is the no-effect control and ±100 the full control effect
Procedure, shortened: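 Steps: plate PGC/ERR cells at 2,000 cells/well; incubate 6 h, 37 C/5% CO2; pin-transfer compounds (DMSO); incubate 18 h, 37 C; add One-Glo; 30 min RT; read luminescence.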

[5] = molecular target: Glucocorticoid receptor (Homo sapiens) (UniProt P04150); experiment: qHTS assay to identify small molecule antagonists of the glucocorticoid receptor (GR) signaling pathway (AID 720692; active means well fitted inhibition curve with a large enough effect in the signal ratio in the repeat runs, not every such curve was filed as active; the % refers to the signal ratio; further: potency means the concentration at half of the fitted maximal effect)
Sequence of Glucocorticoid receptor (Homo sapiens) (P04150 whole entry, looked up): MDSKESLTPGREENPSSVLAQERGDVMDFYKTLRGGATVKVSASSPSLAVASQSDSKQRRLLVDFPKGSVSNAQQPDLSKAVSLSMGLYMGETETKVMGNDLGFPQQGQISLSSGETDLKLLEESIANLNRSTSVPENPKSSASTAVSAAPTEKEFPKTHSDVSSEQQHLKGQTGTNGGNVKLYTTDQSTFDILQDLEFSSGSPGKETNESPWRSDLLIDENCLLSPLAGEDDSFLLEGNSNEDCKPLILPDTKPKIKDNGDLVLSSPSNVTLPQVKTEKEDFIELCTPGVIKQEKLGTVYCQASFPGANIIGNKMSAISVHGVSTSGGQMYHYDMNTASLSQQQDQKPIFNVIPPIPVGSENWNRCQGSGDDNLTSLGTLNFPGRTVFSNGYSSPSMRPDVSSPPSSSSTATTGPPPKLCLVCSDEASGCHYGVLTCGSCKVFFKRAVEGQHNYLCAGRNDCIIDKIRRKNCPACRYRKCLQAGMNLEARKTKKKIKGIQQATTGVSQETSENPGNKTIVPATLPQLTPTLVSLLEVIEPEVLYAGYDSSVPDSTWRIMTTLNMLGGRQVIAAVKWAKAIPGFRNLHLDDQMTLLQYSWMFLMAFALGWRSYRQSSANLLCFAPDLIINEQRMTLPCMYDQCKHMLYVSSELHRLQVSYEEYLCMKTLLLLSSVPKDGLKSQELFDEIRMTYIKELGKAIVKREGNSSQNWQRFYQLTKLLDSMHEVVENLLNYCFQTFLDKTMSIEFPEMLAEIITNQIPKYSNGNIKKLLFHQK
Procedure, shortened: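 GR-bla HeLa cells (beta-lactamase reporter under glucocorticoid response element) were pre-plated 4 h at 37 C, treated with compounds plus 5 nM dexamethasone (final) for 18 h, then read by LiveBLAzer B/G FRET fluorescence after 2 h.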

[6] = molecular target: Aromatase (Homo sapiens) (UniProt P11511); experiment: qHTS assay to identify aromatase inhibitors (AID 743083); further: nearly all actives have a fitted effect of over 55% in size; further: potency means the concentration at half of the fitted maximal effect
Sequence of Aromatase (Homo sapiens) (P11511 whole entry, looked up): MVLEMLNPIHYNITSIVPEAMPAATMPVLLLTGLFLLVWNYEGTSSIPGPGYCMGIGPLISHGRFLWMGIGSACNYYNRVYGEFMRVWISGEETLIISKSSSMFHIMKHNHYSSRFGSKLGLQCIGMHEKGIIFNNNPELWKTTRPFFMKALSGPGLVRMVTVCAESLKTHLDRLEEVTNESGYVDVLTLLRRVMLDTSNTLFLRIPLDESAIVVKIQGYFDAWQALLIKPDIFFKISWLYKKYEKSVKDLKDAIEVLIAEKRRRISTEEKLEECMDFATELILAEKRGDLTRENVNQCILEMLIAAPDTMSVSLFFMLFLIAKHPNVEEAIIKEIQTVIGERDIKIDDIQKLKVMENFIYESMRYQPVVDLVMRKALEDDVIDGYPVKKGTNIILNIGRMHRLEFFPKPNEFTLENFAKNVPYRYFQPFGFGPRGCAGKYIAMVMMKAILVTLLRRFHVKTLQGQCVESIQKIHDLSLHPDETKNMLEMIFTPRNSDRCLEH

[7] = molecular target: Aryl hydrocarbon receptor (Homo sapiens) (UniProt P35869); experiment: qHTS assay to identify small molecule that activate the aryl hydrocarbon receptor (AhR) signaling pathway (AID 743085); further: nearly all actives have a fitted effect of over 15% in size; further: potency means the concentration at half of the fitted maximal effect
Sequence of Aryl hydrocarbon receptor (Homo sapiens) (P35869 whole entry, looked up): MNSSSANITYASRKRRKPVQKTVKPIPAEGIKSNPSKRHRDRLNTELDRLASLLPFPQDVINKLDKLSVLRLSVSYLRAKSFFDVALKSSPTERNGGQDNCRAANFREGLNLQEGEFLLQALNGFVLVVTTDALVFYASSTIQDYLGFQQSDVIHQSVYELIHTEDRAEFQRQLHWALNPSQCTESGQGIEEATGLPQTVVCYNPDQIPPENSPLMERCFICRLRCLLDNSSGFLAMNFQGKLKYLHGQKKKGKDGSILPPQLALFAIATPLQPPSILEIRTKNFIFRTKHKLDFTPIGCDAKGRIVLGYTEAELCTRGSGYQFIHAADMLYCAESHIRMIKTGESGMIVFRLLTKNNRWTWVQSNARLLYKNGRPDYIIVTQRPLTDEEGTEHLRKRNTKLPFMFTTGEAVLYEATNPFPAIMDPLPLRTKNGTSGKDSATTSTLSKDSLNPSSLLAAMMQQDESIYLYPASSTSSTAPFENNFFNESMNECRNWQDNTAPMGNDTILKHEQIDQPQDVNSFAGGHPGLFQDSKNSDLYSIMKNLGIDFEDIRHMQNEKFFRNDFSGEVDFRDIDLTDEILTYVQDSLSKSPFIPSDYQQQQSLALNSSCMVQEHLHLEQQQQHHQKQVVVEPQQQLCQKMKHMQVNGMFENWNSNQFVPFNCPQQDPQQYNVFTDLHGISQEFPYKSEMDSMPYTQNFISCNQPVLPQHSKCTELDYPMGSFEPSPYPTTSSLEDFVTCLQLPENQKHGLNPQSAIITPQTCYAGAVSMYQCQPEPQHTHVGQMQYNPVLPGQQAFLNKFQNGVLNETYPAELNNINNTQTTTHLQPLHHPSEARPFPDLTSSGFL
Procedure, shortened: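 HepG2 cells stably carrying a 20-DRE firefly luciferase reporter (HG2L7.5c1) treated with compound for 24 hr at 37C. Luciferase read by ONE-Glo luminescence, with CellTiter-Fluor viability read first.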

[8] = qHTS assay to identify small molecule agonists of the estrogen related receptor (ERR) signaling pathway from Tox21 library (AID 1224849; calls by dose curve; further: on the % scale 0 is the no-effect control and ±100 the full control effect; nearly all actives have a fitted effect of over 15% in size); settings: ERR reporter cell line, ONE-Glo luciferase, 18 h; at 92.4 µM (top of the series) unless noted
Procedure, shortened: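 ERR reporter cell line (NTP) seeded, rested 6 h at 37 C/5% CO2, then pinned with Tox21 compounds in DMSO. After 18 h at 37 C, ONE-Glo luciferase luminescence was read following 30 min at room temperature.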

[9] = Caspase-3/7 induction in HepG2 cells by small molecules, qHTS assay (AID 1346978); further: on the % scale 0 is the no-effect control and ±100 the full control effect; nearly all actives have a fitted effect of over 15% in size
Procedure, shortened: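 Wild-type HepG2 cells (2,000/well) were settled 5 h at 37 C, 5% CO2, then exposed to compounds in DMSO for 17 h. Caspase-3/7 activity was read by luminescence 30 min after adding Caspase-Glo 3/7 reagent at room temperature.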

[10] = molecular target: Acetylcholinesterase (Homo sapiens) (UniProt P22303); experiment: Acetylcholinesterase (AChE) small molecule antagonists: colormetric cell-based qHTS assay (AID 1347395; calls by dose curve; further: on the % scale 0 is the no-effect control and ±100 the full control effect; nearly all actives have a fitted effect of over 30% in size)
Sequence of Acetylcholinesterase (Homo sapiens) (P22303 whole entry, looked up): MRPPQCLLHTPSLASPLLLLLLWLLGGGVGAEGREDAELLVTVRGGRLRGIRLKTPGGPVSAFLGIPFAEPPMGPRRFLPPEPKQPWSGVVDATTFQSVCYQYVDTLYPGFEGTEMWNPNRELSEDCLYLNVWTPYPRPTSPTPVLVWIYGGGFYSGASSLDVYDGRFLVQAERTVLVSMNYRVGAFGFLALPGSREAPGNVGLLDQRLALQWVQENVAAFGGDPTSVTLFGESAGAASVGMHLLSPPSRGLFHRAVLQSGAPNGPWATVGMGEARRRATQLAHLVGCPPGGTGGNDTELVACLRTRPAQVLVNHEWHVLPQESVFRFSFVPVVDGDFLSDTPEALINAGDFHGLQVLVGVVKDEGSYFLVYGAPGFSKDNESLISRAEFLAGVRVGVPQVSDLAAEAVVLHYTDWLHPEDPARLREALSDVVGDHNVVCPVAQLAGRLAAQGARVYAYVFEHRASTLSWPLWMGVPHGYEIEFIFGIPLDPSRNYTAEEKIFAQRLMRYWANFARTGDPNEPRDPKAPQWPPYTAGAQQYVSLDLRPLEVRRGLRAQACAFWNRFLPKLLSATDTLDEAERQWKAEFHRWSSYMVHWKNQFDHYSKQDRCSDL
Procedure, shortened: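 SH-SY5Y cells attached overnight, exposed to compound 30 min at 37 C, then given DTNB/acetylthiocholine; after 90 min at 37 C, colorimetric thiocholine read gives cellular AChE activity.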

[11] = molecular target: Acetylcholinesterase (Homo sapiens) (UniProt P22303); experiment: Acetylcholinesterase (AChE) small molecule antagonists: enzyme-based qHTS assay (AID 1347397; calls by dose curve; further: on the % scale 0 is the no-effect control and ±100 the full control effect; nearly all actives have a fitted effect of over 55% in size); settings: Potency: AChE enzyme activity inhibition; outcome: AChE enzyme activity inhibition
Procedure, shortened: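 Human recombinant acetylcholinesterase; substrate acetylthiocholine; thiocholine quantified with DTNB (colorimetric). Compound preincubation 30 min RT; reaction 10 min RT.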

[12] = molecular target: Acetylcholinesterase (Homo sapiens) (UniProt P22303); experiment: Acetylcholinesterase (AChE) small molecule antagonists: fluorescence cell-based qHTS assay (AID 1347398; calls by dose curve; further: on the % scale 0 is the no-effect control and ±100 the full control effect; nearly all actives have a fitted effect of over 50% in size); settings: Potency: AChE activity; outcome: AChE activity
Procedure, shortened: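 Thiocholine generated from acetylthiocholine by SH-SY5Y cell AChE is detected with Thiolite Green (Ex/Em 490/520 nm) after 40 min at room temperature, following 30 min compound pretreatment at 37 C.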

[13] = molecular target: Acetylcholinesterase (Homo sapiens) (UniProt P22303); experiment: Acetylcholinesterase (AChE) small molecule antagonists: enzyme-based qHTS assay with human liver microsomes (AID 1347399; calls by dose curve; further: on the % scale 0 is the no-effect control and ±100 the full control effect; nearly all actives have a fitted effect of over 60% in size); settings: Potency: qHTS inhibition; outcome: qHTS inhibition
Procedure, shortened: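 Recombinant human AChE (50 mU/mL in the enzyme mix) and human liver microsomes (0.25 mg/mL final) were preincubated with compound and NADPH (0.25 mg/mL final) for 30 min at 37 C. Acetylthiocholine/DTNB was then added; thiocholine was read colorimetrically after 10 min at room temperature.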

[14] = qHTS assay to identify small molecule agonists of the estrogen related receptor signaling pathway with the pleiotropic PPARgamma coactivator (PGC) from Tox21 10K library (AID 1224842); further: nearly all actives have a fitted effect of over 15% in size; further: potency means the concentration at half of the fitted maximal effect
Procedure, shortened: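 PGC/ERR reporter cells (NTP line) were seeded 2,000 per well, rested 6 h at 37 C/5% CO2, then pin-dosed with compounds in DMSO for 18 h at 37 C; luciferase read by One-Glo luminescence after 30 min at room temperature.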

[15] = qHTS assay to identify small molecule agonists of H2AX (AID 1224845; active means well fitted activation curve with a large enough effect in the signal ratio in the repeat runs, not every such curve was filed as active; the % refers to the signal ratio; further: on the % scale 0 is the no-effect control and ±100 the full control effect)
Procedure, shortened: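 Wild-type CHO-K1 cells plated overnight, then exposed 3 hr at 37C to compounds at 15 concentrations (0.76% DMSO). Lysed, then HTRF anti-pH2AX(S139)-cryptate/anti-H2AX-d2 detection after 24 hr at room temperature; emissions 665 and 620 nm.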

[16] = qHTS assay to test for compound auto fluorescence at 590 nm (red) in HepG2 cells (AID 720674); further: on the % scale 0 is the no-effect control and ±100 the full control effect
Procedure, shortened: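 Rose Bengal sodium served as the red fluorophore standard. HepG2 monolayers (overnight attachment, MEM with 10% FBS) were exposed to test compounds for 1 hr at 37 C and read at Ex 540/Em 590 nm.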

[17] = qHTS assay to test for compound auto fluorescence at 535 nm (green) in HepG2 cells (AID 720675); further: on the % scale 0 is the no-effect control and ±100 the full control effect
[18] = qHTS assay to test for compound auto fluorescence at 460 nm (blue) in HEK293 cells (AID 720678); further: on the % scale 0 is the no-effect control and ±100 the full control effect
Procedure, shortened: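 After cell attachment (4-5 hr, 37C), compounds were pinned onto HEK293 monolayers in 10% dialyzed FBS medium. The blue channel (405/460 nm) was read following overnight culture. Equivalency was calculated against triamterene.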

[19] = qHTS assay to test for compound auto fluorescence at 590 nm (red) in HEK293 cells (AID 720679); further: on the % scale 0 is the no-effect control and ±100 the full control effect
Procedure, shortened: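 Plates of HEK293 cells (10% dialyzed FBS) are treated with 23 nL compound or DMSO vehicle after a 4-5 hr attachment period, incubated overnight at 37C, and read for red fluorescence at 540/590nm.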

[20] = qHTS assay to test for compound auto fluorescence at 460 nm (blue) in HEK293 cell free culture (AID 720681); further: on the % scale 0 is the no-effect control and ±100 the full control effect
Procedure, shortened: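 Test compounds were pinned into cell-free culture medium (DMEM with 10% FBS) and fluorescence was read directly at Ex/Em 405/460 nm. Signals were expressed as fluorescence equivalents of triamterene, with DMSO vehicle as control.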

[21] = qHTS assay to test for compound auto fluorescence at 535 nm (green) in HEK293 cell free culture (AID 720682); further: on the % scale 0 is the no-effect control and ±100 the full control effect
Procedure, shortened: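 Green-label autofluorescence (485 nm excitation, 535 nm emission) measured on compound added to cell-free culture medium (DMEM, 10% FBS). Output is expressed relative to fluorescein.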

[22] = qHTS assay to test for compound auto fluorescence at 590 nm (red) in HEK293 cell free culture (AID 720683); further: on the % scale 0 is the no-effect control and ±100 the full control effect
Procedure, shortened: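 Tox21 10K library compounds were pinned into cell-free DMEM with 10% FBS and fluorescence was read at excitation 540 nm. Activity is expressed as Rose Bengal sodium equivalency.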

[23] = qHTS assay to test for compound auto fluorescence at 590 nm (red) in HepG2 cell free culture (AID 720684); further: on the % scale 0 is the no-effect control and ±100 the full control effect
Procedure, shortened: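 Measured in medium alone (MEM containing 10% FBS) following pintool addition of compound; emission at 590 nm with 540 nm excitation, referenced to Rose Bengal sodium.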

[24] = qHTS assay to test for compound auto fluorescence at 460 nm (blue) in HepG2 cell free culture (AID 720685); further: on the % scale 0 is the no-effect control and ±100 the full control effect
Procedure, shortened: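 Compound (23 nL) or DMSO pinned into cell-free MEM with 10% FBS; blue fluorescence read at 405/460 nm excitation/emission, expressed as auto-fluorescence equivalency to triamterene.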

[25] = qHTS assay to test for compound auto fluorescence at 460 nm (blue) in HepG2 cells (AID 720687); further: on the % scale 0 is the no-effect control and ±100 the full control effect
Procedure, shortened: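 Cells (2,000/well in MEM with 10% FBS) attached overnight at 37 C, then were exposed to compound or DMSO for 1 hr at 37 C, 5% CO2. Fluorescence read at Ex/Em 405/460 nm, expressed as triamterene-equivalent signal.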

[26] = molecular target: Luciferin 4-monooxygenase (Photinus pyralis) (UniProt P08659); experiment: qHTS assay to identify small molecule inhibitors of firefly luciferase (AID 1224835); further: on the % scale 0 is the no-effect control and ±100 the full control effect; nearly all actives have a fitted effect of over 25% in size
Sequence of Luciferin 4-monooxygenase (Photinus pyralis) (P08659 whole entry, looked up): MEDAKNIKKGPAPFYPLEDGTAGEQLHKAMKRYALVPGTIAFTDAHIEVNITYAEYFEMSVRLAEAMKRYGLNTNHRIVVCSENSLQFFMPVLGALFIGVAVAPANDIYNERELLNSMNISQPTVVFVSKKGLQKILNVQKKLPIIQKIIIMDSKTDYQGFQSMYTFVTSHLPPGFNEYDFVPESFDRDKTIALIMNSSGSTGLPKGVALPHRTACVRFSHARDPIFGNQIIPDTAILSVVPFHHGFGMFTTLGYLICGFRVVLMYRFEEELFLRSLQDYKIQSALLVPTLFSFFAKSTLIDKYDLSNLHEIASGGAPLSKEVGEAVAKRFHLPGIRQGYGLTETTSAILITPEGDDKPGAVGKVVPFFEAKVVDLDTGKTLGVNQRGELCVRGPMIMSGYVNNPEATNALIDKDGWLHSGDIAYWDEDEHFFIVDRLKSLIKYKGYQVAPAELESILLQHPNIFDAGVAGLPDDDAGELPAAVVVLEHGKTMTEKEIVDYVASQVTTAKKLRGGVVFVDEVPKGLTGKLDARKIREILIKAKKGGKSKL
Procedure, shortened: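 Quantitative HTS format; KM concentrations of both substrates. Purified P. pyralis FLuc activity quantified from luminescence images.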

[27] = qHTS RealTime-Glo MT Cell Viability Assay in HEK293 cells - 0 hour (AID 1224880); further: top concentration of the series differs between compounds; on the % scale 0 is the no-effect control and ±100 the full control effect; nearly all actives have a fitted effect of over 45% in size
Procedure, shortened: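 HEK293 cells mixed with RealTime-Glo reagents (NanoLuc plus cell-permeant prosubstrate) at 600 cells/well, preincubated 5 h at 37 C/5% CO2, then given 23 nL compound in DMSO. Nonlytic luminescence from viable cells was read at 0, 8, 16, 24, 32 and 40 h.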

[28] = qHTS assay to identify small molecule HDAC inhibitors (AID 1259364); further: top concentration of the series differs between compounds; on the % scale 0 is the no-effect control and ±100 the full control effect; nearly all actives have a fitted effect of over 45% in size
Procedure, shortened: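 Wild-type HCT-116 cells were plated overnight, exposed to compounds for 2 h at 37 °C, then given HDAC-Glo class I/II luminogenic reagent for 30 min at room temperature before luminescence was read.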

[29] = qHTS assay for small molecule agonists of the p53 signaling pathway (AID 651631; calls by dose curve)
Procedure, shortened: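 HCT-116 cells carrying a beta-lactamase reporter under p53 response elements were dosed with compound for 16 h at 37 °C. LiveBLAzer B/G FRET substrate was then added for 2 h at room temperature, and fluorescence intensity was read to detect pathway agonism.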

CC(=O)c1c(O)c(C)c(O)c(Cc2c(O)c3c(c(C(=O)/C=C/c4ccccc4)c2O)OC(C)(C)C=C3)c1O
inactive: Potency [2] | Potency [4]
active: Potency [1] 10.6 µM | Potency [3] 3.48 µM

Nc1ccc(N)c2ccccc12
inactive: activity change, positive = activation [8] -69.5% | Potency [9] | Potency [10] | Potency [11] | Potency [12] | Potency [13]
active: Potency [5] 24.5 µM | Potency [6] 3.06 µM | Potency [7] 0.968 µM

Cc1cccc(C)c1
inactive: Potency [5] | Potency [6] | Potency [7] | Potency [14] | Potency [15] | activity change, positive = activation [8] 1.06% | Potency [9] | Potency [10] | Potency [11] | Potency [12] | Potency [13]

Cc1ccc2ccccc2c1C
inactive: outcome [16] | Potency [17] | Potency [18] | outcome [19] | Potency [20] | Potency [21] | outcome [22] | outcome [23] | Potency [24] | Potency [25] | Potency [26] | outcome [27] | outcome [28]

O=Nc1ccc(Nc2ccccc2)cc1
inactive: Potency [9] | Potency [10] | Potency [11] | Potency [12] | Potency [13]
active: Potency [29] 61.1 µM | Potency [14] 9.74 µM | activity change, positive = activation [8] -79.9%
